ATXN2 expr inh = Primary qHTS for Inhibitors of ATXN expression | HEK-293 ATXN2-luciferase reporter, luminescence, 24 h | Potency, µM (series often up to 57 µM), for the others: at the highest dose activity change, negative = inhibition, most hits filed as inhibitors | 360,000 tested, 0.72% active; note: % is set by controls: 0 for no effect and ±100 for the full control effect; nearly all actives have a fitted effect of over 55% in size
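ATXN2-luciferase reporter cells (luciferase flanked by upstream and downstream ATXN2 gene portions) were treated 24 h at 37 °C with compounds at up to 57 uM. SteadyGlo luminescence gave expression; GF-AFC fluorescence gave viability.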
TGFb SMAD3 inh = qHTS for Inhibitors of TGF-b; HepG2 CAGA-GFP TGF-b/SMAD3 reporter, GFP fluorescence, 18 h; TGF-beta stimulated, 500 pg/mL final; Potency, µM (highest dose often 46.1 µM), for the others: top-dose activity, negative = inhibition, most hits filed as inhibitors; 410,000 tested, 1.2% active; AID 588855, 2011; note: % is set by controls: 0 for no effect and ±100 for the full control effect; nearly all actives have a fitted effect of over 65% in size
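HEPG2 CAGA-GFP reporter cells (1000/well, DMEM with 1% FBS) received compounds, then recombinant TGF-beta at 500 pg/mL final for 18 hours at 37 degrees C. Per-cell GFP summed per well was normalised to unstimulated and stimulated DMSO controls before curve fitting.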
HepG2 viability = qHTS for Inhibitors of TGF-b: Cytotox Counterscreen; HepG2 CAGA-GFP viability, ATP luminescence, 18 h; Potency, µM (titrated, usually from 46.1 µM), for the others: top-dose activity change, negative = cytotoxicity, actives largely listed as cytotoxic; 410,000 tested, 0.76% active
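CellTiter-Glo luminescence gave cytotoxicity after 18 hours at 37 degrees C. The cells were HepG2 CAGA-GFP in 1% FBS DMEM, stimulated with 500 pg/mL TGF-beta after compound addition. %Activity was normalised to no-cell wells (complete cell-killing) and DMSO (no toxicity), and curves were fitted and classified.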
ATXN viability = Viability Counterscreen for Primary qHTS for Inhibitors of ATXN expression. S2 cells (HEK-293 line with an ATXN2-luciferase reporter) viability, CellTiter-Fluor protease fluorescence, 24 h. Potency, µM (doses to about 56.7 µM), hits mostly cytotoxic. 400,000 tested, 0.49% active. AID 651635, 2014; note: nearly all actives have a fitted effect of over 40% in size
12-LOX inh = Primary qHTS assay for inhibitors of human arachidonate 12S-lipoxygenase (ALOX12): Round 2; Polyunsaturated fatty acid lipoxygenase ALOX12 (Homo sapiens), P18054; purified 12hLO, xylenol orange hydroperoxide absorbance; Potency, µM (highest dose often 108 µM), without a hit: at the top dose activity change, negative = inhibition, usual class: inhibitors; 580,000 tested, 1.1% active; AID 1671190, 2021; note: % is set by controls: 0 for no effect and ±100 for the full control effect
Target sequence (P18054 whole entry, looked up): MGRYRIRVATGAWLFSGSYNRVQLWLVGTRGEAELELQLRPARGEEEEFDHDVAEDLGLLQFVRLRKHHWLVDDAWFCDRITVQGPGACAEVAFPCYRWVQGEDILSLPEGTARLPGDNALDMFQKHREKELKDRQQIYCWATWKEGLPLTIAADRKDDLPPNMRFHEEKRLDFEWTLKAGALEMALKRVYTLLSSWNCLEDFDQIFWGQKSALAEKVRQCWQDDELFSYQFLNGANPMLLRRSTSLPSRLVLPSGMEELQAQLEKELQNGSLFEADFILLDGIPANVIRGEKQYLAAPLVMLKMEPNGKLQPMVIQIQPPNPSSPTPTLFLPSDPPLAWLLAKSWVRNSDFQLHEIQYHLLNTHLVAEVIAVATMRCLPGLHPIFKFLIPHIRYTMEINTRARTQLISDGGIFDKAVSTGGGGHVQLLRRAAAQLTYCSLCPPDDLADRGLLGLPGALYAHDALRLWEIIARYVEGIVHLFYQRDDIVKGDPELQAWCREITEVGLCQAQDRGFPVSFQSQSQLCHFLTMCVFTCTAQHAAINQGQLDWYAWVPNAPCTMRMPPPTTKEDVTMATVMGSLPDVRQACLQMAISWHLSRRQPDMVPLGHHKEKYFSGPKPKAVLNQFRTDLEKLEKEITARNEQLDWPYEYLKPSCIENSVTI
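Hydroperoxide product was detected by ferrous iron/xylenol orange as the 573 to 405 nm absorbance ratio. Arachidonic acid at 40 uM (final) was turned over for 30 min at room temperature by 150 nM human 12hLO, pH 7.0 Hepes buffer, after 15 min compound preincubation.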
Starred values were filed as active, the others as inactive; i = inactive; ? = inconclusive; · = not tested or not shown; [ ] = another dose, or the depositor's remark. A selection: hits, their analogues and other compounds. The true share with any hit is near 2.7%. Calls come from the whole dose curve; as a rule, active = well fitted curve in the direction sought with a large enough effect; inconclusive = small, poorly fitted or top-dose-only effect, or another doubt; inactive = no such curve, though single readings can be large; an effect the other way counts as inactive or inconclusive. Potency is the fitted concentration of half-maximal effect.

SMILES	ATXN2 expr inh	TGFb SMAD3 inh	HepG2 viability	ATXN viability	12-LOX inh
CCc1ccc(OCc2n[nH]c(=S)n2C(C)CCCC(C)C)cc1 (stereo not given)	?	?	-118%	?	35µM*
S=C(NCCc1ccccc1)Nc1ncccn1	27%	13%	-4%	i	?
O=[N+]([O-])c1c(Nc2cccc(Cl)c2Cl)cc(Cl)c2nonc12	·	·	·	·	16µM*
Cc1c(N=Cc2cc(Br)cc(Br)c2O)cccc1C(=O)O	-18%	2%	4%	i	50µM*
CC(=O)NCCNc1ncnc2ccc(-c3ccccc3Cl)cc12	·	·	·	·	32µM*
CS(=O)(=O)Nc1cccc(-c2nccc(-n3ccnc3)n2)c1	·	·	·	·	22µM*
Cc1cc(CNC(=O)c2cccc3c2C(=O)c2ccc(-c4ccc(F)cc4OCc4ccccc4)cc2S3(=O)=O)c(C(F)(F)F)o1	8%	-8%	-42%	i	45µM*
O=C(NNC(=S)NC(=O)c1ccc(Br)cc1)c1ccc([N+](=O)[O-])cc1	·	0%	-22%	i	45µM*
Cc1ccn2c(Nc3ccc4c(c3)OCCO4)c(-c3ccccc3O)nc2c1	2%	15%	-7%	?	-25%
COC(=O)c1cc(Sc2c(Cl)cccc2Cl)ccn1	-18%	-16%	-23%	i	40µM*
CN(Cc1ccccc1)C(=O)CC(c1ccccc1)c1cc(Cl)ccc1O (stereo not given)	-36%	16µM*	-100%	i	-17%
CCOc1ccc(NC(=S)N=Nc2c(O)[nH]c3ccccc23)cc1	-32%	7.9µM*	8.9µM*	?	6%
CCCC(=O)N1CCCC(c2cc(C(=O)Nc3ccccc3)no2)C1 (stereo not given)	11µM*	1%	10µM*	i	17%
CC(C)CNC(=O)CC(C)Cc1nnc2c(=O)n(-c3cccc(F)c3)ccn12 (stereo not given)	·	·	·	·	2%
O=C(CCCc1nc2ccccc2s1)Nc1nccs1	?	-4%	-33%	i	4%
Cn1c(=O)c2c(ncn2CC(=O)NCC(c2cccs2)N2CCCC2)n(C)c1=O (stereo not given)	·	·	·	·	4%
COCCCNc1nc(N)c([N+](=O)[O-])c(Nc2cc(OC)ccc2OC)n1	-11%	?	-15%	i	0%
CC(C)CC(N)c1csc(Nc2cc(Oc3ccccc3)ncn2)n1 (stereo not given)	25µM*	?	-58%	·	?
Cc1ccc(NC(=O)c2ccc(Nc3ccccc3F)nc2)cc1	23%	7%	-5%	i	-8%
Cc1ccc(S(=O)(=O)N/N=C/c2ccccc2O)cc1	9%	-11%	3%	i	11%
CC(C)N(C(=O)[C@H]1C[C@H](CC(=O)NCc2cccc(C(F)(F)F)c2)C(=O)N2CCc3c([nH]c4cc(CCC(=O)N(C)C)ccc34)[C@]12C)C(C)C	?	?	-22%	16µM*	-12%
CC(C)(C)C1CCC(CN2C(Nc3ccccc3)=NC[C@@H]2Cc2ccccc2)CC1 (stereo not given in full)	?	?	13µM*	·	?
Oc1c(N=Nc2ccccc2)sc2ccccc12	·	-25%	-71%	i	-21%
Oc1c(C(Nc2cccc(C(F)(F)F)c2)c2cccnc2)ccc2cccnc12 (stereo not given)	?	?	-53%	i	?
Cn1nnnc1Sc1ncnc2scc(-c3cccc(F)c3)c12	?	10µM*	-110%	?	-12%
SMILES	ATXN2 expr inh	TGFb SMAD3 inh	HepG2 viability	ATXN viability	12-LOX inh
CC(=O)/C=C/n1c(=S)oc2ccccc21	?	6.3µM*	16µM*	·	-3%
N#Cc1ccc(OCC(=O)NNC(=O)C2CC(=O)Nc3cc(F)ccc32)cc1 (stereo not given)	·	·	·	·	64%
CCCCOc1ccccc1NC(=O)Cn1c(-c2nonc2N)nc2ccccc21	?	?	-20%	14µM*	-7%
O=C(Nc1ccc(N2CCOCC2)cc1)c1cn2ccccc2n1	11µM*	1%	-23%	i	3%
CC(C)CN(CC(C)C)CC(O)Cn1cc(/C=C/C(=O)c2ccccc2)c2ccccc21 (stereo not given)	0%	-12%	-38%	·	?
CCCCn1c2ccc(F)cc2c2nnc(SCCN(CC)CC)nc21	-13%	-17%	-22%	i	-27%
O=C(CCSc1ccccc1Cl)OCC(=O)c1ccc(C2CCCCC2)cc1	·	·	·	·	-3%
Cc1cc(O)c(-c2cc(C(=O)Nc3cccc(C(F)(F)F)c3)[nH]n2)cc1C	·	·	·	·	-13%
CC(C)C[C@H](NC(=O)[C@@H](NC(=O)c1cccc(-c2ccccc2)n1)[C@@H](C)O)B(O)O	0.061µM*	·	·	·	-10%[57.4 µM]
O=C(C=Cc1ccccc1)c1cccs1	26%	11µM*	-63%	?	-10%
CCCCNc1c(-c2ccc(OC)c(SC3CCCCC3)c2)nc2ccc(Cl)cn12	-21%	?	-28%	?	?
CNC(=O)NC(=O)C(C)N(C)Cc1cccc(C#N)c1 (stereo not given)	·	·	·	·	50%
COc1cc(/C(C)=N\NC(N)=S)cc(OC)c1OC	-4%	-2%	-2%	i	-27%
S=C(NCc1ccccc1)NCc1cccc(CNC(=S)NCc2ccccc2)c1	-23%	?	-18%	i	32µM*
CSc1ccc(/C=C/C(=O)c2ccc(O)cc2)cc1	17%	?	-60%	i	?
O=C(COC(=O)c1c2c(nc3ccccc13)/C(=C\c1ccco1)CC2)NC1CCCC1	20%	?	10%	·	7.1µM*
Nc1nccnc1C(=O)NCC1(c2ccccc2)CC1	·	·	·	·	42%
CCC1CCCCN1C(=O)Cn1nc(-c2ccc(C)cc2)c2ccccc2c1=O (stereo not given)	·	·	·	·	0%
CCc1ccc(C2Sc3ccccc3NC3=C2C(=O)c2ccccc23)cc1 (stereo not given)	-37%	11µM*	-33%	28µM*	?
CC1C/C(=C/c2ccccn2)C(=O)/C(=C/c2ccccn2)C1 (stereo not given)	?	1.3µM*	-108%	·	·
COc1ccc(C2/C=C\CN(C(=O)C3CC3)C(C)C(=O)N2Cc2ccc(F)cc2)cc1 (stereo not given)	·	?	-3%	·	·
CN1CC[C@@H](c2c(O)cc(O)c3c(=O)cc(-c4ccccc4Cl)oc23)[C@@H](O)C1	0.15µM*	·	·	·	?
COc1ccccc1-c1nc(N(C)C)c2ccccc2n1	·	·	·	·	32µM*
COc1ccc(C2(C(=O)NC3CCCc4c3[nH]c3ccccc43)CCOCC2)cc1 (stereo not given)	·	·	·	·	35µM*
CS(=O)(=O)c1ccc(-c2nc(C(=O)NCc3cccnc3)n3ccncc23)cc1	·	·	·	·	-5%[6.33 µM]
Clc1ccc(-c2csc(NC3CC3)n2)cc1	·	·	·	·	8.9µM*
